# Activity calls are given as the source filed them. Calls follow the shape of the dose curve; as a rule, active = well fitted activation curve with a large enough effect; inconclusive = small, poorly fitted or top-dose-only effect; inactive = no such curve, though single readings can be large or run the other way.
# Molecular target: Parathyroid hormone/parathyroid hormone-related peptide receptor (Homo sapiens) (UniProt Q03431)
# Experiment: qHTS for PTHR1 Agonists: Optimization Screen against the NCGC LOPAC library (AID 1347079); as to activation: 0% is about no effect
# Conditions: HEK293 GP2 PTHR1 GloSensor cAMP luminescence, 1 h; series mostly up to 57.1 µM; activation: at the top concentration
# Description: The goal of the proposed studies is to discover new compounds that act as potent agonists on the parathyroid hormone receptor type-1 (PTHR1). The PTHR1 plays critical roles in maintaining blood calcium and phosphate levels, as well as in controlling bone remodeling. PTHR1 agonists could thus be useful for treating diseases such as hypoparathyroidism and osteoporosis. In the former disease, an agonist drug would help maintain normal blood calcium and phosphate levels under conditions of parathyroid hormone deficiency. In the latter disease, an agonist drug would stimulate new bone formation and thus reduce the risk of fracture, under conditions of bone fragility, as occurs in aging. We performed an optimization assay of the quantitative high-throughput screening (qHTS) for the parathyroid hormone receptor type-1 (PTHR1) against the NCGC LOPAC library collection of […] compounds using a unique HEK-293-derived cell line (GP2) that expresses the PTHR1 and a GloSensor cAMP reporter construct. Increase in signal (activation / agonist) is the desired outcome for compounds of interest. NIH Chemical Genomics Center [NCGC] NIH Molecular Libraries Probe Production Centers Network [MLPCN] MLPCN Grant: P01 DK011794 Assay Submitter (PI): Thomas Gardella PhD, Massachusetts General Hospital
# Reagents / Controls: M-PTH (1-15) peptide hormone fragments was provided by the assay provider and was used as a control. Column 1 was treated with M-PTH titration (1:2 dilution) beginning with a final concentration of 10uM. Column 2 was treated with M-PTH final concentration of 10uM. Columns 3 and 4 were treated with DMSO only to assess background and noise signal. Assay Steps: Four microLiter of cells suspension was dispensed in a 1536-well assay plate at a final density of 3000 cells/well. The plates were incubated overnight, after which 4uL of 0.5mM of BloTium Luciferin plus 0.5mM IBMX was added. Next, the plate was incubated at 37C for 1hr before 23nL of compound (at various final concentrations from 40uM to 0.32uM) and control were added using a 1536-well array Kalypsys pin-tool. The treated plates were again incubated at 37C for another hour. Luminescence signal was obtained using the PerkinElmer ViewLux plate reader after 15min or room temperature incubation.
# Potency is read from the fitted curve at half-maximal effect.
# Parathyroid hormone/parathyroid hormone-related peptide receptor (Homo sapiens), sequence (Q03431 whole entry, looked up): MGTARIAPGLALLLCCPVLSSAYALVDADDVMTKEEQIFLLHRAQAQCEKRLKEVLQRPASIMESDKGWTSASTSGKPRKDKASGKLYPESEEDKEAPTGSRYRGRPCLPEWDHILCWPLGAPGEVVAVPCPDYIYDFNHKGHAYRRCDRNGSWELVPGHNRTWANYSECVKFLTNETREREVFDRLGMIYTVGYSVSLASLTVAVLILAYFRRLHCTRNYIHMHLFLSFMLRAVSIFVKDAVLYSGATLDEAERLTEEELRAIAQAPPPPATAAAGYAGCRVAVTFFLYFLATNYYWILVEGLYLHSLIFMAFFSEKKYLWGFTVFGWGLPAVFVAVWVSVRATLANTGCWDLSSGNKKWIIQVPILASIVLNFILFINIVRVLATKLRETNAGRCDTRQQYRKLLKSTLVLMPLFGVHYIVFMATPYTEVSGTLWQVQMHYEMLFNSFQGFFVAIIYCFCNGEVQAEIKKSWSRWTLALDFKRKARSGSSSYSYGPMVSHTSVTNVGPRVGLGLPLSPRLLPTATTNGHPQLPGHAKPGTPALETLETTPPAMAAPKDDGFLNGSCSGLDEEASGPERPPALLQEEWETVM
SMILES,activation,Potency
O=C(CCCN1CCC(O)(c2ccc(Cl)cc2)CC1)c1ccc(F)cc1,-23.1% (inactive),–
CCCCc1oc2ccccc2c1C(=O)c1cc(I)c(OCCN(CC)CC)c(I)c1,-31.8% (inactive),–
COc1ccccc1OCCNCC(O)COc1cccc2[nH]c3ccccc3c12 (stereo not given),15.6% (inactive),–
CCC1(c2ccccc2)C(=O)NCNC1=O,-27.5% (inactive),–
C[C@H]1c2cccc(O)c2C(O)=C2C(=O)[C@]3(O)C(O)=C(C(N)=O)C(=O)[C@@H](N(C)C)[C@@H]3[C@@H](O)[C@@H]21,20.2% (inactive),–
Nc1c2c(nc3ccccc13)CCCC2,-35.9% (inactive),–
OCCN1CCN(CCCN2c3ccccc3Sc3ccc(C(F)(F)F)cc32)CC1,-20.5% (inactive),–
CN1CCN(C2=Nc3cc(Cl)ccc3Nc3ccccc32)CC1,0.0872% (inactive),–
CCc1cccc2c3c([nH]c12)C(CC)(CC(=O)O)OCC3 (stereo not given),14.7% (inactive),–
Nc1nnc(-c2cccc(Cl)c2Cl)c(N)n1,9.94% (inactive),–
NC12CC3CC(CC(C3)C1)C2,66.2% (inactive),–
NS(=O)(=O)c1cc2c(cc1Cl)NCNS2(=O)=O,-21.8% (inactive),–
COc1cc2nc(N(C)CCCNC(=O)C3CCCO3)nc(N)c2cc1OC (stereo not given),-13.3% (inactive),–
CC(C)(Oc1ccc(C2CC2(Cl)Cl)cc1)C(=O)O (stereo not given),20.9% (inactive),–
N[C@@H](Cc1c[nH]c2ccc(O)cc12)C(=O)O,-15.6% (inactive),–
O=C(c1ccc(OCCN2CCCCC2)cc1)c1c(-c2ccc(O)cc2)sc2cc(O)ccc12,23.2% (inactive),–
Clc1ccc2nsnc2c1NC1=NCCN1,-19.6% (inactive),–
O=C1N(c2ccccc2)c2ccccc2C1(Cc1ccncc1)Cc1ccncc1,1.61% (inactive),–
Cc1ccccc1N1C(=O)c2cc(S(N)(=O)=O)c(Cl)cc2NC1C (stereo not given),9.07% (inactive),–
Cc1cc(C(C)(C)C)c(O)c(C)c1CC1=NCCN1,-31.3% (inactive),–

SMILES,activation,Potency
CC(C)NCC(O)COc1ccc(CCOCC2CC2)cc1 (stereo not given),-51.1% (inactive),–
OCCN(CCO)c1nc(N2CCCCC2)c2nc(N(CCO)CCO)nc(N3CCCCC3)c2n1,-45.7% (inactive),–
Fc1ccc([C@@H]2CCNC[C@H]2COc2ccc3c(c2)OCO3)cc1,-6.5% (inactive),–
Cc1cnc(C(=O)NCCc2ccc(S(=O)(=O)NC(=O)NC3CCCCC3)cc2)cn1,18.5% (inactive),–
CS(=O)(=O)Nc1ccc([N+](=O)[O-])cc1Oc1ccccc1,-38% (inactive),–
CC#C[C@]1(O)CC[C@H]2[C@@H]3CCC4=CC(=O)CCC4=C3[C@@H](c3ccc(N(C)C)cc3)C[C@@]21C,5.71% (inactive),–
CN(Cc1cnc2nc(N)nc(N)c2n1)c1ccc(C(=O)N[C@@H](CCC(=O)O)C(=O)O)cc1,5.06% (inactive),–
CC(C)NCC(O)c1ccc(O)c(O)c1 (stereo not given),–,11.9 nM (active)
Cn1c(=O)c2c(ncn2C)n(C)c1=O,-13.9% (inactive),–
O=C1Cc2cc(CCN3CCN(c4nsc5ccccc45)CC3)c(Cl)cc2N1,-24.4% (inactive),–
Nc1nc2c(ncn2COC(CO)CO)c(=O)[nH]1,-14.9% (inactive),–
CCOC(=O)C(C)(C)Oc1ccc(Cl)cc1,-5.76% (inactive),–
CCN1CCCC1CNC(=O)c1cc(S(=O)(=O)CC)c(N)cc1OC (stereo not given),-17% (inactive),–
NC(CO)C(=O)NNCc1ccc(O)c(O)c1O (stereo not given),16% (inactive),–
NC(=O)OCC(COC(N)=O)c1ccccc1,-50.8% (inactive),–
COc1cc2c(c(OC)c1OC)-c1ccc(OC)c(=O)cc1[C@@H](NC(C)=O)CC2,-5.02% (inactive),–
CC[N+](CC)(CC)CCOc1cccc(OCC[N+](CC)(CC)CC)c1OCC[N+](CC)(CC)CC,16.6% (inactive),–
COc1ccccc1OCC(O)CN1CCN(CC(=O)Nc2c(C)cccc2C)CC1 (stereo not given),-20% (inactive),–
NCCc1cnc[nH]1,-35.2% (inactive),–
CN1CCC(=C2c3ccccc3CC(=O)c3sccc32)CC1,-10.6% (inactive),–

# — PubChem BioAssay (NCATS)
